PubChem BioAssay
Activity calls are given as the source filed them.

Assays:
[1] = compound effects on lung adenocarcinoma cell viability – A549, calcein-AM fluorescence, 48 h, basal, profiling panel (AID 1162); details: higher = more signal
[2] = compound effects on differentiated 3T3-L1 adipocyte viability – cell-based, 3T3-L1 adipocytes, calcein-AM fluorescence, 48 h, basal, profiling panel (AID 1163); details: 3T3-L1 adipocytes viability, higher = more signal
[3] = compound effects on hepatocellular carcinoma cell viability – HepG2, calcein-AM fluorescence, 48 h, basal, profiling panel (AID 1164); details: higher = more signal
[4] = compound effects on multiple myeloma cell viability – MM1S, calcein-AM fluorescence, 48 h, basal, profiling panel (AID 1165); details: higher = more signal;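 note: viability of MM1S multiple myeloma cells under basal unstimulated conditions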
[5] = calcein-AM signal in unstimulated myeloma cells – cell-based, calcein-AM fluorescence, 48 h, PK04 Diversity Set, profiling panel (AID 1166); details: RPMI8226 myeloma viability, higher = more signal;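 note: cells grown under basal conditions without added stimulus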
[6] = JC-1 mitochondrial signal, unstimulated HepG2 cells – cell-based, JC-1 fluorescence, 24 h, 100 nL compound, profiling panel (AID 1167); details: HepG2 mitochondrial potential, higher = more signal
[7] = JC-1 mitochondrial signal, unstimulated adipocytes – cell-based, JC-1 fluorescence, 3T3-L1 adipocytes, 24 h, 100 nL compound, profiling panel (AID 1168); details: JC-1 mitochondrial fluorescence, higher = more signal, called active from +8 up or from −8 down
[8] = JC-1 mitochondrial signal, unstimulated myeloma cells – cell-based, JC-1 fluorescence, RPMI8226, 24 h, 100 nL compound, profiling panel (AID 1169); details: JC-1 mitochondrial potential fluorescence, higher = more signal
[9] = JC-1 mitochondrial signal, unstimulated MM1S myeloma – cell-based, JC-1 fluorescence, 24 h, 100 nL compound, profiling panel (AID 1170); details: MM1S mitochondrial potential, higher = more signal
[10] = resazurin metabolic signal in A549 cells – cell-based, resazurin fluorescence, 24 h, PK04 Diversity Set, profiling panel (AID 1171); details: A549 viability, higher = more signal, called active from +8 up or from −8 down
Note: test concentration not given here.

Row | Compound | z-score [1] | z-score [2] | z-score [3] | z-score [4] | z-score [5] | z-score [6] | z-score [7] | z-score [8] | z-score [9] | z-score [10]
1 | COc1ccc(CCNC(=O)[C@@]2(C)c3ccccc3C(=O)N(Cc3cc(F)cc(C(F)(F)F)c3)[C@H]2c2ccc(CO)cc2)cc1 | 0.805 | 0.766 | 0.41 | -1.86 | -2.07 | 0.857 | -0.633 (inactive) | -0.601 | 1.08 | 0.396 (inactive)
2 | O=C1O[C@@H](c2ccccc2)[C@@H](c2ccccc2)N2[C@@H](c3ccc(OCCO)cc3)[C@]3(C(=O)Nc4ccccc43)[C@@H](C(=O)NC[C@H](O)c3ccccc3)[C@H]12 | -0.462 | -0.0144 | -0.328 | -0.38 | -0.575 | -1.76 | -0.872 (inactive) | -0.53 | -0.226 | 0.496 (inactive)
3 | O=C1NCC(=O)N2[C@@H]1C[C@@H](C(=O)O)[C@H]2c1cccc(OCCO)c1 | 0.278 | -0.856 | 0.662 | 0.301 | 0.362 | 2.32 | -0.16 (inactive) | 0.529 | -0.514 | -0.229 (inactive)
4 | COCCCNC(=O)[C@@]1(Cc2ccccc2)N=C(c2ccc(OCCCO)cc2)O[C@H]1c1ccccc1 | -0.736 | -0.493 | -0.104 | -1.03 | -0.856 | 0.00935 | 0.425 (inactive) | -1.11 | -0.314 | 1.57 (inactive)
5 | COCCOC(=O)N1C(=O)[C@@]2(c3cc(C#Cc4ccc(OC)cc4)ccc31)[C@H](c1ccc(O)cc1)N1[C@H](c3ccccc3)[C@H](c3ccccc3)OC(=O)[C@H]1[C@@H]2C(=O)NC[C@H](O)c1ccccc1 | -0.828 | 1.44 | -0.55 | -1 | -2.16 | -1.99 | 2.46 (inactive) | -0.653 | -0.524 | 0.123 (inactive)
6 | O=C1OCCC/C=C\[C@H]2OC34C=CCN(Cn5nnc6ccccc65)C(=O)[C@H]3N(CCO)C(=O)[C@@H]4C12 (stereo not given in full) | 0.499 | 1.02 | -0.822 | 0.971 | -0.117 | 0.31 | 0.192 (inactive) | 0.656 | -0.345 | -0.66 (inactive)
7 | COc1ccc(C(=O)Nc2ccc(CN3C(=O)[C@@]4(O[C@@H](CC(=O)N5CCC[C@H]5CO)[C@H]([Si](C)(C)c5ccc(OC)cc5)[C@H]4C)c4ccccc43)cc2)cc1 | 0.571 | 0.0638 | 0.269 | -2.5 | -3.93 | 3.78 | 0.926 (inactive) | -1.09 | -0.447 | 0.336 (inactive)
8 | CN1C(=O)C2C=CC(C(O)c3ccc(I)cc3)N(N3CCCCC3)C2C1=O (stereo not given) | -0.481 | -0.111 | -0.619 | -3.7 | -0.955 | -0.62 | -0.435 (inactive) | -0.484 | -0.624 | -0.799 (inactive)
9 | O=C1NC(=O)C2C1C=CC(C(O)c1ccccc1)N2Nc1ccc(Cl)cc1Cl (stereo not given) | 0.0862 | -0.0715 | -1.48 | -3.55 | -3.28 | -3.07 | -0.544 (inactive) | -1.09 | -1.59 | -1.92 (inactive)
10 | NC(=O)[C@@H]1[C@H]2C(=O)O[C@H](c3ccccc3)[C@H](c3ccccc3)N2[C@H](c2ccc(O)cc2)[C@@]12C(=O)Nc1ccc(C#CC3(O)CCCCCC3)cc12 | 0.735 | -0.0487 | 0.338 | -1.44 | -0.482 | -0.717 | -0.928 (inactive) | -0.566 | -0.0259 | 0.399 (inactive)
11 | COC(=O)C(CC#Cc1ccc2c(c1)[C@]1(C(=O)N2)[C@H](c2ccc(O)cc2)N2[C@H](c3ccccc3)[C@H](c3ccccc3)OC(=O)[C@H]2[C@@H]1C(=O)Nc1nc2ccccc2s1)C(=O)OC | 1.37 | 0.72 | 1.47 | 0.247 | -1.65 | -1.44 | -0.719 (inactive) | -0.712 | 0.422 | -0.351 (inactive)
12 | O=C1OCCC/C=C\[C@H]2OC34C=CCN(CCN5CCOCC5)C(=O)[C@H]3N(CCCO)C(=O)[C@@H]4C12 (stereo not given in full) | -0.235 | 1.01 | -0.631 | 1.19 | -0.87 | -1.01 | -0.734 (inactive) | 0.806 | 0.486 | 0.116 (inactive)
13 | COC(=O)[C@@]1(Cc2ccc(F)cc2)[C@@H]2[C@@H](CC(=O)[C@H]2CC(=O)C(=O)N(C)C)CN1C(=O)c1ccccc1 | -0.294 | -1.19 | 0.27 | -0.886 | -1.73 | 1.65 | -0.554 (inactive) | -0.00425 | -1.92 | -2 (inactive)
14 | COCCCN1C(=O)[C@@]2(c3ccc([N+](=O)[O-])cc3)CC(=O)N(C3CCCCC3)[C@@H]2c2ccc(CO)cc21 | -0.794 | -1.03 | 0.14 | 0.819 | -1.23 | -0.393 | 0.939 (inactive) | -0.739 | -0.847 | -1.18 (inactive)
15 | CCN(CC)c1ccc(N2CC=CC34O[C@@H]5/C=C\CCC(C)OC(=O)C5[C@H]3C(=O)N(C(CO)C(C)C)[C@@H]4C2=O)cc1 (stereo not given in full) | -0.0553 | -1.18 | 0.936 | 1.26 | -0.208 | 0.96 | -0.118 (inactive) | 0.0122 | 1.01 | 0.406 (inactive)
16 | C[C@@]1([C@@H](NC(=O)c2ccccc2)c2ccc(-c3ccccc3)cc2)C[C@H]1C1CCCCC1 | -1.35 | -0.502 | -0.687 | -0.646 | -1.28 | -0.964 | -1.22 (inactive) | 0.318 | -0.308 | -1.2 (inactive)

Row | Compound | z-score [1] | z-score [2] | z-score [3] | z-score [4] | z-score [5] | z-score [6] | z-score [7] | z-score [8] | z-score [9] | z-score [10]
17 | O=C1C2C=CC(C(O)c3c(F)cccc3Cl)N(Nc3ccccc3)C2C(=O)N1c1ccccc1 (stereo not given) | 1.14 | -1.4 | 0.309 | -0.474 | 0.474 | -1.41 | 0.455 (inactive) | -0.235 | -0.488 | -0.0768 (inactive)
18 | O=C1[C@H]2C=C(Br)[C@H](C[C@@H]2c2ccccc2)[C@@]12CO2 | -1.18 | -0.559 | -0.675 | -2.95 | -2.49 | -1.69 | 0.0869 (inactive) | -0.323 | -0.609 | -0.541 (inactive)
19 | CCCC[C@@H]1C[C@H]1[C@@H](NC(=O)c1ccco1)c1ccc(Cl)cc1 | -2.3 | -0.679 | -0.746 | -1.95 | -2.24 | 2.38 | -0.732 (inactive) | -0.318 | -1.37 | 0.473 (inactive)
20 | O=C1OCCC=C[C@H]2OC34C=CCN(CCN5CCOCC5)C(=O)[C@H]3N(CCCCCCO)C(=O)[C@@H]4C12 (stereo not given in full) | 0.758 | -3.63 | 0.821 | 1.32 | 0.477 | 1.07 | -0.347 (inactive) | 0.0953 | 0.341 | 0.459 (inactive)
21 | C=CCOC(=O)[C@@H]1[C@H]2C(=O)O[C@H](c3ccccc3)[C@H](c3ccccc3)N2[C@H](c2ccc(OCCOC(=O)[C@@H]3C[C@@H]4C(=O)N5CCC[C@H]5C(=O)N4[C@@H]3c3ccc(O)cc3)cc2)[C@@]12C(=O)Nc1ccc(I)cc12 | 1.87 | 1.24 | 0.502 | -0.573 | 0.278 | -1.6 | 0.231 (inactive) | -0.752 | -1.25 | -0.248 (inactive)
22 | CN1C(=O)C2C=CC(C(O)C3=C[C@H]4C[C@@H](C3)C4(C)C)N(Nc3ccccc3)C2C1=O (stereo not given in full) | -0.456 | -0.893 | -0.0728 | -2.52 | -0.724 | -1.75 | -0.209 (inactive) | -0.353 | -0.39 | 0.0383 (inactive)
23 | [N-]=[N+]=NCc1ccccc1[C@@H]1OC(c2ccc(OCCCO)cc2)=N[C@]1(CCS(=O)(=O)c1ccccc1)C(=O)NCCN1CCOCC1 | 1.68 | -0.0282 | 1.61 | 0.377 | 0.501 | 0.374 | 0.995 (inactive) | 0.127 | -0.806 | -0.597 (inactive)
24 | CCCC#C[Si](O[C@H](CC)c1cn([C@H](CO)Cc2ccccc2)nn1)(C(C)C)C(C)C | 0.0096 | -0.263 | 0.0341 | -1.21 | 0.0028 | -0.371 | 0.406 (inactive) | 0.78 | -0.752 | 0.401 (inactive)
25 | C=CCN1C(=O)[C@]2(O[C@H](CCO)[C@@H]([Si](C)(C)c3ccc(OC)cc3)[C@@H]2C)c2cc(N3CCCCC3=O)ccc21 | -1.25 | 0.257 | -2.15 | -2.54 | -3.82 | -0.61 | -0.305 (inactive) | -0.982 | -1.63 | -3.52 (inactive)
26 | C#CCNC(=O)[C@H](Cc1ccccc1)NC(=O)CCC(=O)O | -0.281 | -0.405 | 0.0694 | 0.527 | 0.0189 | -0.821 | -0.536 (inactive) | 0.539 | -0.97 | -0.119 (inactive)
27 | CN1C(=O)C2C=CC(C(O)c3cc(C(F)(F)F)cc(C(F)(F)F)c3)N(N3CCCCC3)C2C1=O (stereo not given) | 0.704 | 0.421 | 0.499 | -1.02 | -0.533 | -0.672 | -0.205 (inactive) | 0.462 | -0.444 | 0.113 (inactive)
28 | CC(C)(C)OC(=O)CC[C@]12N=C(c3ccc(OCCCO)cc3)O[C@H]1c1ccccc1N(CCS(=O)(=O)c1ccccc1)C2=O | 1.16 | 0.308 | 1.44 | -1.52 | -0.568 | -0.784 | 1.45 (inactive) | -1.09 | -0.719 | -1.71 (inactive)
29 | C=C(C)C1C(=C)CN([C@H](CO)c2ccccc2)C1=O (stereo not given in full) | -0.488 | 0.783 | -0.764 | 0.0188 | -2.01 | -0.113 | 0.113 (inactive) | -0.175 | -0.761 | 1.02 (inactive)
30 | O=C(NCc1ccc(F)cc1)[C@H]1C[C@H]2C(=O)N[C@@H](Cc3ccccc3)C(=O)N2[C@H]1c1ccc(O)cc1 | 0.0416 | 0.17 | 0.0329 | -0.973 | -0.27 | 1.11 | 0.672 (inactive) | 0.736 | 0.453 | 0.278 (inactive)
31 | C=CCOC(=O)[C@H]1[C@@H]2C(=O)O[C@@H](c3ccccc3)[C@@H](c3ccccc3)N2[C@@H](c2ccc(OCCOC(=O)[C@@H]3C[C@@H]4C(=O)N[C@@H](CCCC[N+](C)(C)C)C(=O)N4[C@@H]3c3ccc(O)cc3)cc2)[C@]12C(=O)Nc1ccccc12 | 1.23 | 1.53 | -0.265 | -1.07 | 0.95 | -1.37 | 0.396 (inactive) | -0.923 | -0.504 | 1.19 (inactive)
